PBM binding z-score data for 40 sequences are collected here from the supplement of paper PMC6555819.

This assay has as its system VDR:RXRa (NR concentration 270 nM, RXRa partner concentration 90 nM). In words: PBM binding z-score (relative to random genomic background probes); higher = stronger binding; sequences stand for … in GC…GCGATTGACAGCGTAGAATGAAGG
As for the experimental part:
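Protein-binding microarray (Agilent 4x180K custom design, double-stranded 60-nt probes: 5' GC cap, 34-nt variable region, 24-nt constant primer region; full probe sequence given). Purified or IVT nuclear receptor:RXRα heterodimers (3:1 NR:RXRα, mostly 270:90 nM) or homodimers were incubated for 1 h in PBS with 2% milk and no ligand, then detected with Alexa488 antibodies. Fluorescence from o1-orientation probes (~5 replicates averaged) was converted to z-scores against 500 random hg19 background probes. Variable regions are seed direct-repeat (DR0–DR5) sites, all their single-nucleotide variants and half-site ablations.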
Regarding CGTCAAAGTTAAACTAAGGTAACGTAAAGCACGC, the PBM binding z-score worked out at 0.371.
The sequence ACTAGCAGTCCAAGGGTCACTCAAGATTAGTCCG displayed a PBM binding z-score of 2.86.
With GCGTCTGGGGCAAAGCAGGTTACCATAAGGTTGG the figure was 0.117; with CCTACTGGGACACGAAAGGTCATTGATTCAGTGA, 4.06.
In turn, GCAAGTTGGTCAGTAAAAGGTCACACACCGGTCG displayed a PBM binding z-score of 4.11.
TGAACGAGGTTAAAGATCAGGGAACGTGGCGTCG displayed a PBM binding z-score of 1.8.
Next, TGAATGAGCTTATAAGATCAGGGAACGTTGCAAA: -0.361; CAGCCGAGGTCAGGGCCAGTATAGGAGGAACGTT: 3.64.
Next, TATACAGGGTCAAAGGCCAGATTACGAATGTCGA: 4.85; ATATGTAGGTTAAGGGTCATTAAGGTTGGTTCGC: 6.19; CCCGAAAGGTCGTGCTCAGGTGAGTATACCAAAC: 3.47.
The sequence CGAACTAGGTCAAGGACAGAGAATCTCCGCACGC gave a PBM binding z-score of 1.02.
Next, CGAACTAGGTCAAGGTCAAAGTCGGTTTGTGCCA: 4.97.
With TAGCCTAGGTCGGATCGGGCCAGTATACGCTATA the figure was -0.475; with TAGCCTAGGTCATTCTGGGGCCAGTATAGAAAGC, 2.88.
Next, TCGAGGAGGTTACCAATGGGGCATTCAGCTTTCT: 1.13.
TCGAGTAGGTTACAAATGGGGCATTCAGCTTTCT had a PBM binding z-score of 0.216.
Next, GGAACGAGGGCTAGTTGATAGCAGAGTTTGATGG: -0.607; AATACAGGGTCATCGTAGGCCAGAGTACGCACAG: 5.37.
Take TCTCGGAGGACACGAAAGGTAAGAGCTCGACATC: the PBM binding z-score turned out to be 0.0922.
AGAACAAGGGCAATGAGTTGATAGCACGGGTGGC had a PBM binding z-score of 4.7.
With TCGTGTAGATCAATAGAGGTTAAGAAAGTGCGCT the figure was 1.83.
The sequence CCTACTGGGCCAAGGTCGTTGATCAGTCAAAGCA registered a PBM binding z-score of 0.505.
With TAGCCTAGGTCAGATCGGGCCATTATACGCTATA the figure was 1.6.
ACTAGTTAGTCAGCTGAGGTCACACACAATTCGG: the PBM binding z-score was determined as 4.19.
With CCGAGTAGGTTGTGGGGCATTCAGGCAACGGTGA the figure was -0.367; with GCTTACGGGTCAAAGGTTATATCATGAATAGAAT, 5.71; with GCTTACGGGGCAAAGGTTATAGCATGAATAGAAT, 2.08.
The sequence CGTCCAAGGTCATAGGAGGTCAGTAAAGACAGAT gave a PBM binding z-score of 6.61.
In turn, TCTTGTAGATCCAGCAGGTTAAGAAAGCCTGAGT came in with a PBM binding z-score of 0.306.
With TCTTGTATATCAGCAGGTTAAGAAAGCTGGCCAA the figure was 0.851; with CCGACTGGGGCATAAGGTAACCATAAGCCAGCCC, -0.407; with GGAGCGAGGGCAAGTTGATAGCAGAGTTTGATGG, 0.407.
Next, TCATATAGGTAGAGGTGAAAGTCGAACGATATGA: 0.794.
With GCTCCTAGGTCAGGTTGGTCAGCTAACGGGTACG the figure was 0.913; with AGTCAAAGTTCACTAGGTAACGTACGATTCAGCT, 4.24.
The sequence AGTTAAAGTTCATCTAGGTAACGTAAGATATGCT displayed a PBM binding z-score of 4.42.
AGTCAAAGTTCAGGACGAGGTAACGTCAAGCACG showed a PBM binding z-score of 3.07.
With ATCTCGAGGTAAAAGTTCAGTGAATCCCGAGGAT the figure was 1.7; with TAGCCTAGGTCAGATCGAGCCAGTATACGCTATA, 0.0723.
